Data reported in PubChem BioAssay (EPA / NIEHS).
The source made the active and inactive calls. How the source made its calls: active means hit-call score of the fitted dose curve at least 0.9, where 1 is the maximum; inactive means score below 0.9.

read-out: Urokinase-type plasminogen activator receptor (uPAR), PLAUR (gene 5329); assay: BSK_4H_uPAR: BioMAP Diversity Plus: 4H Assay for Urokinase-type plasminogen activator receptor (uPAR) Biomarker Activity (AID 2283030); conditions: primary human endothelial cells (HUVEC); actives raise or lower the signal
Procedure: BSK_4H is a cell-based, multiplexed-readout assay that uses umbilical vein endothelium, a human vascular primary cell, with measurements taken at 24 hours after chemical dosing in a 96-well plate.BSK_4HAR is an assay component measured in the BSK_4H assay. It measures uPAR antibody related to regulation of gene expression using ELISA technology.Data from the assay component BSK_4HAR was analyzed into 1 assay endpoint. This assay endpoint, BSK_4HAR, was analyzed with bidirectional fitting relative to DMSO as the negative control and baseline of activity. Using a type of binding reporter, gain or loss-of-signal activity can be used to understand changes in the signaling as they relate to the gene PLAUR. Furthermore, this assay endpoint can be referred to as a primary readout, because this assay has produced multiple assay endpoints where this one serves a signaling function. To generalize the intended target to other relatable targets, this assay endpoint is annotated to the cytokine intended target family, where the subfamily is plasmogen activator.
The levels of cell surface (or secreted, indicated by the prefix "s") biomarker endpoints were measured by ELISA. Overt cytotoxicity to cells in confluent adherent cultures (all systems other than the BT system) was assessed by measuring total protein levels using sulforhodamine B (SRB) staining in parallel cultures at the time of biomarker measurements, indicated as SRB endpoints. For proliferation assays for adherent cell types, individual cell types are cultured at sub-confluence and relative cell numbers quantified by SRB staining at time points optimized for each system (48 h: 3C and CASM3C systems; 72 h: BT and HDF3CGF systems; 96 h: SAg system). SRB was performed by staining cells with 0.1% SRB after fixation with 10% TCA and reading wells at 560 nm.Viability and proliferation of PBMC (T cells) was quantified by Alamar Blue reduction for the SAg and BT systems. For PBMC viability (referred to as PBMC Cytotoxicity within the assay endpoint names), cells were plated (75,000/well in a 96-well plate) and then chemical samples added for 1 h before addition of activators, SEB and TSST-1 (20 ng/mL final concentration each). Cells were incubated for 90 h. Then, Alamar Blue (20 uL/well) (Invitrogen, Cat DAL1100) was added for 6 h, and the plates were read with a fluorescence microplate reader at 546/580 nm (excitation/emission). For PBMC proliferation, cells were plated and activated as above but incubated for only 16 h prior to addition of Alamar Blue. Plates were read after 6 h.

**Q.** How did the outcome turn out when `CC(C)(OO)c1ccccc1` was run?
**A.** Its outcome is “inactive”.

**Q.** With `O=C(O)C(F)(F)C(F)(F)C(F)(F)C(F)(F)C(F)(F)C(F)(F)F` as the molecule, how does the outcome read?
**A.** The outcome was “inactive”.

**Q.** Which AC50 does the source give for `CCOC(=O)/C=C(C)/C=C/C[C@@H](C)CCCC(C)C` here?
**A.** Its AC50 is 31.8 µM (active).

**Q.** How did the outcome turn out when `O=C(O)CCC(F)(C(F)(F)F)C(F)(F)F` was run?
**A.** The outcome was “inactive”.

**Q.** `Oc1cccc2cccnc12` was tested. Which outcome did it give?
**A.** Its outcome is “inactive”.

**Q.** For `O=Cc1cccc(Oc2ccccc2)c1`, which outcome is on record?
**A.** Its outcome is “inactive”.

**Q.** `CC(=O)OC(c1ccccc1)C(Cl)(Cl)Cl` (stereo not given) was tested. Which outcome did it give?
**A.** Its outcome is “inactive”.

**Q.** With `C[C@@H]1C[C@@H]([C@H](O)CC2CC(=O)NC(=O)C2)C(=O)[C@@H](C)C1` as the molecule, how does the AC50 read?
**A.** Its AC50 is 4.3 µM (active).

**Q.** For `COc1cc(-c2ccc(N)c(OC)c2)ccc1N`, which outcome is on record?
**A.** The outcome was “inactive”.

**Q.** `CCOP(=S)(OCC)SCCS(=O)(=O)CC` was tested. Which outcome did it give?
**A.** Its outcome is “inactive”.

**Q.** How did the outcome turn out when `COP(=S)(OC)Oc1ccc(Sc2ccc(OP(=S)(OC)OC)cc2)cc1` was run?
**A.** Its outcome is “inactive”.

**Q.** Which outcome does the source give for `CCOP(=S)(OCC)Oc1nc(Cl)c(Cl)cc1Cl` here?
**A.** Its outcome is “inactive”.

**Q.** With `ClC(Cl)=C(Cl)C(Cl)=C(Cl)Cl` as the molecule, how does the AC50 read?
**A.** The AC50 was 32.2 µM (active).

**Q.** Which outcome does the source give for `ClC1=C(Cl)[C@]2(Cl)[C@H]3[C@H]([C@H]4C=C[C@H]3C4)[C@@]1(Cl)C2(Cl)Cl` here?
**A.** Its outcome is “inactive”.

**Q.** For `OCc1ccco1`, which outcome is on record?
**A.** Its outcome is “inactive”.

**Q.** With `CCCCCCCCC(=O)NCc1ccc(O)c(OC)c1` as the molecule, how does the outcome read?
**A.** The outcome was “inactive”.

**Q.** How did the AC50 turn out when `CC(C)(C)CC(C)(C)c1ccc(O)cc1` was run?
**A.** Its AC50 is 9.65 µM (active).

**Q.** `O=C(OC1CCCCC1)c1ccccc1C(=O)OC1CCCCC1` was tested. Which AC50 did it give?
**A.** Its AC50 is 13 µM (active).

**Q.** `Nc1ccc(-c2ccc(N)c(Cl)c2)cc1Cl` was tested. Which AC50 did it give?
**A.** Its AC50 is 10.6 µM (active).

**Q.** For `COc1cc(OC)nc(NC(=O)NS(=O)(=O)c2ncccc2C(=O)N(C)C)n1`, which outcome is on record?
**A.** The outcome was “inactive”.

**Q.** How did the outcome turn out when `Nc1ncc([N+](=O)[O-])s1` was run?
**A.** The outcome was “inactive”.

**Q.** With `CC12CC1(C)C(=O)N(c1cc(Cl)cc(Cl)c1)C2=O` (stereo not given) as the molecule, how does the outcome read?
**A.** Its outcome is “inactive”.

**Q.** With `CC(C)CCCCCCOC(=O)c1ccccc1C(=O)OCCCCCCC(C)C` as the molecule, how does the outcome read?
**A.** The outcome was “inactive”.

**Q.** For `BrCCBr`, which outcome is on record?
**A.** The outcome was “inactive”.

**Q.** With `CC(C)(c1ccccc1)c1ccc(O)c(C(C)(C)c2ccccc2)c1` as the molecule, how does the AC50 read?
**A.** Its AC50 is 9.78 µM (active).

**Q.** With `CCSC(C)CC1CC(=O)C(C(CC)=NOC/C=C/Cl)=C(O)C1` (stereo not given) as the molecule, how does the outcome read?
**A.** Its outcome is “inactive”.

**Q.** With `O=C(Nc1ccc2[nH]ccc2c1)c1cc2cc(F)ccc2n1Cc1cccc(F)c1` as the molecule, how does the AC50 read?
**A.** The AC50 was 9.25 µM (active).

**Q.** Which outcome does the source give for `CC(=O)C(Cl)C(=O)N(C)C` (stereo not given) here?
**A.** The outcome was “inactive”.

**Q.** `CC(C)(C)c1cc(O)ccc1O` was tested. Which outcome did it give?
**A.** The outcome was “inactive”.

**Q.** `NC(=S)Nc1ccccc1` was tested. Which outcome did it give?
**A.** The outcome was “inactive”.

**Q.** How did the AC50 turn out when `CCCCC(CC)CO[N+](=O)[O-]` (stereo not given) was run?
**A.** The AC50 was 33 µM (active).

**Q.** How did the outcome turn out when `Cn1sc(Cl)cc1=O` was run?
**A.** The outcome was “inactive”.

**Q.** Which outcome does the source give for `ClCC(Cl)CCl` here?
**A.** Its outcome is “inactive”.

**Q.** For `CCC(=O)C(CC(C)N(C)C)(c1ccccc1)c1ccccc1` (stereo not given), which outcome is on record?
**A.** The outcome was “inactive”.

**Q.** Which outcome does the source give for `COP(=S)(OC)Oc1cc(Cl)c(Cl)cc1Cl` here?
**A.** The outcome was “inactive”.

**Q.** How did the outcome turn out when `O=[N+]([O-])c1ccc(O)c([N+](=O)[O-])c1` was run?
**A.** Its outcome is “inactive”.

**Q.** Which outcome does the source give for `CC(C)c1ccc(CO)cc1` here?
**A.** The outcome was “inactive”.

**Q.** With `COC(=O)c1sccc1S(=O)(=O)NC(=O)Nc1nc(C)nc(OC)n1` as the molecule, how does the outcome read?
**A.** Its outcome is “inactive”.

**Q.** Which outcome does the source give for `Oc1ccc(-c2ccccc2)cc1` here?
**A.** The outcome was “inactive”.

**Q.** `C[C@]12CCC(=O)C[C@@H]1CC[C@@H]1[C@@H]2CC[C@]2(C)[C@@H](O)CC[C@@H]12` was tested. Which outcome did it give?
**A.** Its outcome is “inactive”.
